Assay results: publication PMC5540273 (PLoS ONE, 2017)

Test system: MRCKA
Details: concentration: 1 μM, replicates: in singlicate; n = 1
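Note: KINOMEscan kinase panel screen.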

Structure (SMILES)	%Inh [%]
CCn1c(-c2cccnc2O)nc2cnccc21 [SB-736715]	4
Cl.Oc1ccc(-c2nc(-c3ccccc3)[nH]c2-c2ccncc2)cc1 [SB-428218]	43
CC(=O)Nc1nc2cnc(Nc3cc(NC(=O)c4cccc(CCC#N)c4)ccc3C)nc2s1	0
O=S(=O)(c1ccc(-c2ccnc3[nH]ccc23)cc1)N1CCCC1 [GSK846226]	0
CN1C(=O)C(Nc2ccc(Cl)c(C(=O)O)c2)=C(c2ccc(Cl)cc2)C1=O [SB-404290]	13
Fc1cc(Cl)ccc1Nc1ccnc2cc(I)ccc12 [GW551191]	16
O=c1cc(N2CCOCC2)nc2n(Cc3cccc(Cl)c3Cl)ccn12 [GSK2286295]	8
Cn1ccc2ncnc(Oc3ccc(NC(=O)Nc4ccccc4)cc3)c21	0
COc1cc(Nc2nccc(N3CCC(NC(=O)Nc4cc(C)ccc4C)C3)n2)cc(OC)c1OC (stereo not drawn) [GSK1379762]	0
CC(C)(C)c1ccc(C(=O)Nc2cn3cc(Cl)ccc3n2)cc1	0
COc1ccccc1CNC(=O)c1cc(C(=O)c2ccccc2C)c[nH]1 [GSK364507]	40
O=C(O)COc1ncnc2cc(-c3ccc4[nH]ncc4c3)sc12	0
CS(=O)(=O)c1ccc(-c2nc3n(c2-c2ccncc2)CCC3)cc1 [SKF-105942]	14
Cc1c(Cn2ccn3c(=O)cc(N4CCOCC4)nc23)cccc1C(F)(F)F [GSK2289044]	0
O=C(Nc1n[nH]c2cc(-c3cccc(F)c3F)ccc12)C1CC1 [SB-733894]	6
Cc1csc(-c2nc(Nc3ccncc3)c3ccccc3n2)n1 [GW869640]	0
Cl.NC(=O)c1cccc(Nc2nccc(Nc3ccc(Oc4cccc(Cl)c4)c(Cl)c3)n2)c1 [GW659008]	26
O=C1NC(=O)C(N2CCc3ccccc32)=C1c1ccccc1Cl [SB-373598]	0

Structure (SMILES)	%Inh [%]
COC(=O)c1c(-c2ccccc2)c2cc(C(=O)O)ccc2c(=O)n1Cc1ccccc1	0
Cc1cc(-c2ccc3c(c2)CC[C@@H](N[C@@H](C)c2ccccc2)C3)cnc1N.Cl [GW412617]	0
Nc1ncnc2[nH]c(-c3ccccc3)nc12 [AH5015]	0
O=C(Nc1n[nH]c2nc(-c3nccs3)c(Br)cc12)C1CC1 [SB-742251]	3
Cc1ccccc1-n1cnc2c(N)ncnc21 [SKF-97510]	0
Clc1cc(Cl)cc(Nc2ccnc(Nc3cc(Cl)cc(Cl)c3)n2)c1 [GSK175726]	9
Cn1ccc2ncnc(Oc3ccc(Nc4nc5ccccc5[nH]4)cc3)c21	0
CCCc1ccc(S(=O)(=O)NC2CCN(c3ccnc(Nc4ccc(F)cc4)n3)C2)cc1 (stereo not drawn) [GSK1379715]	12
COc1cc2nccc(Nc3ccc(NC(=O)c4ccc(C)cc4)c(O)c3)c2cc1OC.Cl [GW440132]	13
CCn1c(-c2ccccn2)nc2cnccc21 [SB-736398]	14
Cl.O=C(Nc1cccc(-c2nn3ncccc3c2-c2ccnc(Nc3cccnc3)n2)c1)c1c(F)cccc1F [GSK312879]	1
Cc1ccc(NC(=O)Nc2cccc(Cl)c2)cc1-c1ccc(C(=O)Nc2ccncc2)cc1 [GSK1398468]	19
O=C(Nc1ccc2c(c1)OCO2)NC1CCN(c2ccnc(Nc3ccc(F)cc3)n2)C1 (stereo not drawn) [GSK1379724]	2
COc1ccc(Nc2nccc(NCCNC(=O)Nc3ccccc3F)n2)cc1 [GSK1379901]	23
COc1ccc(Nc2nccc(-c3cccc(NC(=O)c4cc5cc(F)ccc5[nH]4)c3)n2)cc1 [GSK1229782]	27
Cc1cc(N2Cc3ccccc3C2)nc(Nc2ccc(S(=O)(=O)N3CCOCC3)cc2)n1.Cl [GSK1669917]	1
COc1ccc(CNC(=O)NC2CCN(c3ccnc(Nc4cc(OC)c(OC)c(OC)c4)n3)C2)cc1 (stereo not drawn) [GSK1379748]	34
Cc1ccc(-c2cc(-c3c[nH]nc3-c3ccccn3)ccn2)cc1 [GW684088]	2

Test system: T1, MRCKB
T1 construct: gene CDC42BPB
Details: concentration: 1 μM, replicates: in singlicate; n = 1

Structure (SMILES)	%Inh [%]
CCn1c(-c2cccnc2O)nc2cnccc21 [SB-736715]	0
Cl.Oc1ccc(-c2nc(-c3ccccc3)[nH]c2-c2ccncc2)cc1 [SB-428218]	2
CC(=O)Nc1nc2cnc(Nc3cc(NC(=O)c4cccc(CCC#N)c4)ccc3C)nc2s1	0
O=S(=O)(c1ccc(-c2ccnc3[nH]ccc23)cc1)N1CCCC1 [GSK846226]	0
CN1C(=O)C(Nc2ccc(Cl)c(C(=O)O)c2)=C(c2ccc(Cl)cc2)C1=O [SB-404290]	0
Fc1cc(Cl)ccc1Nc1ccnc2cc(I)ccc12 [GW551191]	0
O=c1cc(N2CCOCC2)nc2n(Cc3cccc(Cl)c3Cl)ccn12 [GSK2286295]	0
Cn1ccc2ncnc(Oc3ccc(NC(=O)Nc4ccccc4)cc3)c21	16
COc1cc(Nc2nccc(N3CCC(NC(=O)Nc4cc(C)ccc4C)C3)n2)cc(OC)c1OC (stereo not drawn) [GSK1379762]	0
CC(C)(C)c1ccc(C(=O)Nc2cn3cc(Cl)ccc3n2)cc1	0
COc1ccccc1CNC(=O)c1cc(C(=O)c2ccccc2C)c[nH]1 [GSK364507]	0
O=C(O)COc1ncnc2cc(-c3ccc4[nH]ncc4c3)sc12	0
CS(=O)(=O)c1ccc(-c2nc3n(c2-c2ccncc2)CCC3)cc1 [SKF-105942]	2
Cc1c(Cn2ccn3c(=O)cc(N4CCOCC4)nc23)cccc1C(F)(F)F [GSK2289044]	0
O=C(Nc1n[nH]c2cc(-c3cccc(F)c3F)ccc12)C1CC1 [SB-733894]	17
Cc1csc(-c2nc(Nc3ccncc3)c3ccccc3n2)n1 [GW869640]	44
Cl.NC(=O)c1cccc(Nc2nccc(Nc3ccc(Oc4cccc(Cl)c4)c(Cl)c3)n2)c1 [GW659008]	0
O=C1NC(=O)C(N2CCc3ccccc32)=C1c1ccccc1Cl [SB-373598]	5

Structure (SMILES)	%Inh [%]
COC(=O)c1c(-c2ccccc2)c2cc(C(=O)O)ccc2c(=O)n1Cc1ccccc1	0
Cc1cc(-c2ccc3c(c2)CC[C@@H](N[C@@H](C)c2ccccc2)C3)cnc1N.Cl [GW412617]	4
Nc1ncnc2[nH]c(-c3ccccc3)nc12 [AH5015]	0
O=C(Nc1n[nH]c2nc(-c3nccs3)c(Br)cc12)C1CC1 [SB-742251]	0
Cc1ccccc1-n1cnc2c(N)ncnc21 [SKF-97510]	0
Clc1cc(Cl)cc(Nc2ccnc(Nc3cc(Cl)cc(Cl)c3)n2)c1 [GSK175726]	6
Cn1ccc2ncnc(Oc3ccc(Nc4nc5ccccc5[nH]4)cc3)c21	0
CCCc1ccc(S(=O)(=O)NC2CCN(c3ccnc(Nc4ccc(F)cc4)n3)C2)cc1 (stereo not drawn) [GSK1379715]	0
COc1cc2nccc(Nc3ccc(NC(=O)c4ccc(C)cc4)c(O)c3)c2cc1OC.Cl [GW440132]	8
CCn1c(-c2ccccn2)nc2cnccc21 [SB-736398]	0
Cl.O=C(Nc1cccc(-c2nn3ncccc3c2-c2ccnc(Nc3cccnc3)n2)c1)c1c(F)cccc1F [GSK312879]	8
Cc1ccc(NC(=O)Nc2cccc(Cl)c2)cc1-c1ccc(C(=O)Nc2ccncc2)cc1 [GSK1398468]	0
O=C(Nc1ccc2c(c1)OCO2)NC1CCN(c2ccnc(Nc3ccc(F)cc3)n2)C1 (stereo not drawn) [GSK1379724]	16
COc1ccc(Nc2nccc(NCCNC(=O)Nc3ccccc3F)n2)cc1 [GSK1379901]	0
COc1ccc(Nc2nccc(-c3cccc(NC(=O)c4cc5cc(F)ccc5[nH]4)c3)n2)cc1 [GSK1229782]	2
Cc1cc(N2Cc3ccccc3C2)nc(Nc2ccc(S(=O)(=O)N3CCOCC3)cc2)n1.Cl [GSK1669917]	0
COc1ccc(CNC(=O)NC2CCN(c3ccnc(Nc4cc(OC)c(OC)c(OC)c4)n3)C2)cc1 (stereo not drawn) [GSK1379748]	0
Cc1ccc(-c2cc(-c3c[nH]nc3-c3ccccn3)ccn2)cc1 [GW684088]	0
